# Values without a mark were called inactive. Records with an inconclusive call do not appear. Entries that show only a call come without a potency. The source made the active and inactive calls. Calls follow the shape of the dose curve; as a rule, active = well fitted curve in the direction sought with a large enough effect; inconclusive = small, poorly fitted or top-dose-only effect, or another doubt; inactive = no such curve, though single readings can be large; an effect the other way counts as inactive or inconclusive.
# Tests used:
# [1] = target: Cytochrome P450 3A4 (Homo sapiens) (UniProt P08684); assay: qHTS Assay for Inhibitors and Substrates of Cytochrome P450 3A4 (AID 884); also: potency is read from the fitted curve at half-maximal effect; nearly all actives have a fitted effect of over 50% in size
# Cytochrome P450 3A4 (Homo sapiens), sequence (P08684 whole entry, looked up): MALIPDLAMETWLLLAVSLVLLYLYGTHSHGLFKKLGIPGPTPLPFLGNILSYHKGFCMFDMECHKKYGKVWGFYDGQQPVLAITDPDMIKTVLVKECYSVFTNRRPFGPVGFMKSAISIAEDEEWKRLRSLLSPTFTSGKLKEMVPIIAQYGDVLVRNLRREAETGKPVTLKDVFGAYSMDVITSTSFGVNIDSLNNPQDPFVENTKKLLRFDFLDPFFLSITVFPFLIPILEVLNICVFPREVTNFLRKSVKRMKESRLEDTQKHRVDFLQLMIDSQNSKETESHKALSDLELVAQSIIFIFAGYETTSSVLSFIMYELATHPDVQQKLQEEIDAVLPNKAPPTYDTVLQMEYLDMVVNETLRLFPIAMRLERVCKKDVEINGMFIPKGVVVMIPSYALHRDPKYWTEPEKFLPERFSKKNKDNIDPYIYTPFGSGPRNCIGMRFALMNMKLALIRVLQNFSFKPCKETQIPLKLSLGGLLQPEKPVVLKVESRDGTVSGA
# Outline: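 20 nM human CYP3A4 with 25 uM Luciferin-PPXE (at KM) in 200 mM KPO4, preincubated 10 min with compound; NADPH regeneration started a 60 min RT reaction. Luciferin detected by luminescence, normalized to 57 uM ketoconazole as full inhibition.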
# [2] = Confirmation and Secondary Assay for Modulators of Hemoglobin Beta Chain Splicing at IVS2 654 locus (AID 910);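 also: per-well total GFP intensity by laser scanning cytometry after 2-day treatment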
# Outline: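 HeLa cells stably carrying EGFP interrupted by mutant beta-globin IVS2-654 intron (CMV-driven) were treated with compound for 2 days at 37C; corrected splicing was scored as total peak GFP intensity per well (488 nm excitation, 500-520 nm emission).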
# [3] = Confirmation and Secondary Assay for Modulators of Hemoglobin Beta Chain Splicing at IVS2 705 locus (AID 930);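 also: HeLa cells stably expressing the EGFP-705 splicing reporter; GFP fluorescence per well restored by corrected splicing of the IVS2-705 intron in EGFP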
# Outline: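 Assay measures total GFP intensity per well in HeLa EGFP-705 cells after 2 days with compound; mis-splicing normally truncates EGFP, so fluorescence indicates corrected splicing.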
# [4] = target: Ubiquitin carboxyl-terminal hydrolase 1 (Homo sapiens) (UniProt O94782); assay: Inhibitors of USP1/UAF1: Pilot qHTS (AID 504865); also: potency is read from the fitted curve at half-maximal effect; nearly all actives have a fitted effect of over 35% in size
# Ubiquitin carboxyl-terminal hydrolase 1 (Homo sapiens), sequence (O94782 whole entry, looked up): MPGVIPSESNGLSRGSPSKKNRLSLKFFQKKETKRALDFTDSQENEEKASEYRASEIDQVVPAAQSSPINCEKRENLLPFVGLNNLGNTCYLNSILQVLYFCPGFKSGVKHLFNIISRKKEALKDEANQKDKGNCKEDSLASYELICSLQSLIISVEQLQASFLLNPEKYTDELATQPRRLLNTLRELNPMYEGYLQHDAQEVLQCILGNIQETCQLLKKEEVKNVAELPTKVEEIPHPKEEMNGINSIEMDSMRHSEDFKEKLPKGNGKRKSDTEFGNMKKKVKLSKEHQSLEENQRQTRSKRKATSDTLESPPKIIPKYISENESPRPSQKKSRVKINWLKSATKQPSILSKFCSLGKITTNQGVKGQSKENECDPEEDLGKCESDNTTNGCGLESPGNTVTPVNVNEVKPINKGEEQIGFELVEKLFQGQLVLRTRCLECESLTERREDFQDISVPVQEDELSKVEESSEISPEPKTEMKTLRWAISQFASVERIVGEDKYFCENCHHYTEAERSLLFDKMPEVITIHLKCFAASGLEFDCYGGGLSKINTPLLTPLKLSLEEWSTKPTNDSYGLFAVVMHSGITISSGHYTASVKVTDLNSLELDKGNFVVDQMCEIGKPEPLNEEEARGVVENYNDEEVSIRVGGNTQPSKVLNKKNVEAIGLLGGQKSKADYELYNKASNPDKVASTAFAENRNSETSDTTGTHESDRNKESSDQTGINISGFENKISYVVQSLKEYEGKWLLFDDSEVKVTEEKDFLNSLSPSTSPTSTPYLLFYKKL
# Outline: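 Kinetic fluorescence assay: 1nM USP1/UAF1, 15 min compound preincubation, then 150nM Ub-Rho; 480/540 nm.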
# [5] = target: DNA dC->dU-editing enzyme APOBEC-3G (Homo sapiens) (UniProt Q9HC16); assay: qHTS for inhibitors of Vif-A3G interactions: Validation (AID 588379)
# DNA dC->dU-editing enzyme APOBEC-3G (Homo sapiens), sequence (Q9HC16 whole entry, looked up): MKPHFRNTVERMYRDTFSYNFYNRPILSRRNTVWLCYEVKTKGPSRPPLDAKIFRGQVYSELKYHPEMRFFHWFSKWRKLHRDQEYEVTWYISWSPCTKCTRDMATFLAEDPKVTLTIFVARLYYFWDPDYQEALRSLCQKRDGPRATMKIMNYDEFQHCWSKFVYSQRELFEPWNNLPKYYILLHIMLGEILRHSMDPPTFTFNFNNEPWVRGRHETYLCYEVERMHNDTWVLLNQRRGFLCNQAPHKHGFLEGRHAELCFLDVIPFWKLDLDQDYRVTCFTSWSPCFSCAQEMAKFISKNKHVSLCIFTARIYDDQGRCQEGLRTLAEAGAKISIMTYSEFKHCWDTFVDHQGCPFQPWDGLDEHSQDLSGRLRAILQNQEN
# Outline: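 HeLa cells stably expressing Vif and A3G-eYFP, 700 cells/well, incubated overnight at 37 deg C, then exposed to compound overnight at 37 deg C. Inhibition of Vif-mediated degradation read as increased yellow fluorescence (Ex 488/Em 500-530) by laser-scanning cytometry.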
# [6] = target: Tumor susceptibility gene 101 protein (Homo sapiens) (UniProt Q99816); assay: qHTS Assay for Iinhibitors of HIV-1 Budding by Blocking the Interaction of PTAP/TSG101: Hit Validation (AID 651600); also: potency is read from the fitted curve at half-maximal effect; nearly all actives have a fitted effect of over 70% in size
# Tumor susceptibility gene 101 protein (Homo sapiens), sequence (Q99816 whole entry, looked up, the tested form may be a part): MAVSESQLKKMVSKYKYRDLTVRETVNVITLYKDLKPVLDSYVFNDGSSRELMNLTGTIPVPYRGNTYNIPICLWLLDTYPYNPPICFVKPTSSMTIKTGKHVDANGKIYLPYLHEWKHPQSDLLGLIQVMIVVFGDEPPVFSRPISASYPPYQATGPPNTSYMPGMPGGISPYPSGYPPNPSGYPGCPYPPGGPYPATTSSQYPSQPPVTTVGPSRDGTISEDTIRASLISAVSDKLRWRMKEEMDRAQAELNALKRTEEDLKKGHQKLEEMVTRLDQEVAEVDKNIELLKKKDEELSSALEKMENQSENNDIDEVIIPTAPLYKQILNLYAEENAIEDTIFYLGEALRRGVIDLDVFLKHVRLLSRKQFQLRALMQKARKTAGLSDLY
# Outline: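 Displacement of a FITC-labeled PTAP-motif peptide (50 nM) from the Tsg101 binding domain (10 uM) was monitored by fluorescence polarization after a 20 min room-temperature incubation.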
# [7] = target: Rap guanine nucleotide exchange factor 3 (Homo sapiens) (UniProt O95398); assay: Confirmatory qHTS for antagonist of cAMP-regulated guanine nucleotide exchange factor 3 (EPAC1) (AID 1645880); conditions: EPAC1 Rap1B-BODIPY-GDP exchange, fluorescence; activity, negative = inhibition: at 115 µM (top of the series); also: nearly all actives have a fitted effect of over 55% in size; also: potency is read from the fitted curve at half-maximal effect
# Rap guanine nucleotide exchange factor 3 (Homo sapiens), sequence (O95398 whole entry, looked up): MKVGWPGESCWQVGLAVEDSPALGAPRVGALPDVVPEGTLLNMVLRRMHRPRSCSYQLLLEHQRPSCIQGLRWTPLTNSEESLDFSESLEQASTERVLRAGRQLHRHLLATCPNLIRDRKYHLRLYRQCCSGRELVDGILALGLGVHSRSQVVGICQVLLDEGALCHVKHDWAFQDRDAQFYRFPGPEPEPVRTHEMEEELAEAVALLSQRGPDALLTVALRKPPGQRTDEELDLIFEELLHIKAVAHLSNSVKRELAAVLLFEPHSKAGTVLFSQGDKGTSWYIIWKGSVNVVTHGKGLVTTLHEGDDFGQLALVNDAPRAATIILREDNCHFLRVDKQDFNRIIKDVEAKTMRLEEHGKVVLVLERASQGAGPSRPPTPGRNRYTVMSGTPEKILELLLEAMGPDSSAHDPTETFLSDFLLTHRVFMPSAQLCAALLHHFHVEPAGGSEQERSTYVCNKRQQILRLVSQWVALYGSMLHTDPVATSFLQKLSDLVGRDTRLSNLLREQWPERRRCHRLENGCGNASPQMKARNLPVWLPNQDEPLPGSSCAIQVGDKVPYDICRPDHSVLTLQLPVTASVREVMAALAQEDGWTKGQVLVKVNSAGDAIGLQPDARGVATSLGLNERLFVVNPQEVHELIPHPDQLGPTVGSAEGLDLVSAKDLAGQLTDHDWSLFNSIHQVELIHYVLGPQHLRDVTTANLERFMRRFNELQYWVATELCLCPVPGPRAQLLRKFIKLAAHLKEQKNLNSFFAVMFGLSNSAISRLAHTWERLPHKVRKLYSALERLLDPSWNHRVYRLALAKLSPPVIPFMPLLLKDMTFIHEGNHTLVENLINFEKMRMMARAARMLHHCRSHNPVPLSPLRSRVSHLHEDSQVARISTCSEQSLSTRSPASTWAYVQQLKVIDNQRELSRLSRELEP
# Outline: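 Nucleotide exchange uses 100 nM EPAC1, 250 nM RAP1B-BODIPY-GDP and 50 uM GDP, with compounds in a concentration-titration series. After 5 min at room temperature, fluorescence (480 nm ex/540 nm em) is read every 5 min for 30 min. Data are normalized to control ATA and DMSO.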
# [8] = target: Rap guanine nucleotide exchange factor 3 (Homo sapiens) (UniProt O95398); assay: Confirmatory qHTS for agonist of cAMP-regulated guanine nucleotide exchange factor 3 (EPAC1) (AID 1645881); also: nearly all actives have a fitted effect of over 75% in size; also: potency is read from the fitted curve at half-maximal effect
# [9] = target: Rap guanine nucleotide exchange factor 4 (Homo sapiens) (UniProt Q8WZA2); assay: Confirmatory qHTS for antagonist of cAMP-regulated guanine nucleotide exchange factor 4 (EPAC2) (AID 1645885); also: nearly all actives have a fitted effect of over 25% in size; also: potency is read from the fitted curve at half-maximal effect
# Rap guanine nucleotide exchange factor 4 (Homo sapiens), sequence (Q8WZA2 whole entry, looked up): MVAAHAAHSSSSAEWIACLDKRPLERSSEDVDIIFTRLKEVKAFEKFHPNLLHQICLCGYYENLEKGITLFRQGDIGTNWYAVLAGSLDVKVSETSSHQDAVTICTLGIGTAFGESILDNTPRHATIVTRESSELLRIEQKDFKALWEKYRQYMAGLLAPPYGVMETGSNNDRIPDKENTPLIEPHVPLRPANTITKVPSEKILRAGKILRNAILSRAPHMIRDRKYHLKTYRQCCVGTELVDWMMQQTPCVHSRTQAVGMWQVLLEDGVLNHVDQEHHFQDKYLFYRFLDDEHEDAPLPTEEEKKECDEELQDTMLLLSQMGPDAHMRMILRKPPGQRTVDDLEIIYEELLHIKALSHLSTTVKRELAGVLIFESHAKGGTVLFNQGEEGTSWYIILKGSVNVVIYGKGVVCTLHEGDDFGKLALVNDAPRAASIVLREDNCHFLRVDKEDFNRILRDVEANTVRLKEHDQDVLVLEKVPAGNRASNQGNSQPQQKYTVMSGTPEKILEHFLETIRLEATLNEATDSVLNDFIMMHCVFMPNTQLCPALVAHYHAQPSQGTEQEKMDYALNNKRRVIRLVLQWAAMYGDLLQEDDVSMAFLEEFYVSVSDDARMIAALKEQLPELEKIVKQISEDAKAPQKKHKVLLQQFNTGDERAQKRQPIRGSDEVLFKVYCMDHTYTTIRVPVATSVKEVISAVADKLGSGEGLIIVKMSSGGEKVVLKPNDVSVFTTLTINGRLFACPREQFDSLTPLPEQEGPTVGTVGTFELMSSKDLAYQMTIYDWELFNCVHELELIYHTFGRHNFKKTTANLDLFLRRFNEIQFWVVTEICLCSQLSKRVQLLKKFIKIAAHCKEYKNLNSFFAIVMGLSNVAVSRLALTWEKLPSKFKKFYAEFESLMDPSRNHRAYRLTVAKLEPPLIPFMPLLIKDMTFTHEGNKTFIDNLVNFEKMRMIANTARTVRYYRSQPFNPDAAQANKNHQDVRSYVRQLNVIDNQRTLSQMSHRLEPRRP
# [10] = target: Rap guanine nucleotide exchange factor 3 (Homo sapiens) (UniProt O95398); assay: Counterscreen qHTS for antagonist of cAMP-regulated guanine nucleotide exchange factor 3 (EPAC1) (AID 1645888);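 also: fluorescence loss as bound BODIPY-GDP is released from Rap1B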
# Outline: (§1)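 Measured: fluorescence of BODIPY-GDP bound to Rap1B, which falls as exchange proceeds. Conditions include 50 uM competing GDP, 5 and 30 min reads, and a later cAMP challenge for antagonist detection.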
# [11] = target: Rap guanine nucleotide exchange factor 3 (Homo sapiens) (UniProt O95398); assay: Counterscreen qHTS for agonist of cAMP-regulated guanine nucleotide exchange factor 3 (EPAC1) (AID 1645889); also: nearly all actives have a fitted effect of over 40% in size
# Outline: as §1
smiles,measurement,setting,value
COc1cc(C)c2c(=O)cc(-c3ccccc3)oc2c1,Potency,[1],12.6 µM (active)
same,Potency,[2],inactive
same,Potency,[3],inactive
CC(=O)Oc1c2c(c3c(c1CC=C(C)C)O[C@@]14C(=CC5CC1C(C)(C)OC4(C/C=C(\C)C(=O)O)C5=O)C3=O)OC(C)(CCC=C(C)C)C=C2 (some centres undefined),Potency,[2],inactive
same,Potency,[3],inactive
same,Potency,[4],31.6 µM (active)
COc1ccc(C2OCC3(COC(C)=O)C(C)C=C(C)C2C3C)cc1 (centres undefined),outcome,[5],inactive
Oc1ccc2ccccc2c1-c1sc(Nc2ccccc2)n[n+]1-c1ccc(F)cc1,Potency,[6],10.3 µM (active)
COc1cc(/C=N/NC(=O)c2cc(O)cc(O)c2)ccc1OC(=O)c1ccccc1,Potency,[7],33.8 µM (active)
same,Potency,[8],inactive
same,Potency,[9],3.38 µM (active)
same,Potency,[10],inactive
CCOc1ccccc1NC(=O)c1ccccc1-c1ccccc1,Potency,[7],inactive
same,Potency,[8],inactive
same,Potency,[9],inactive
same,Potency,[10],inactive
COc1cc(NC(=O)CCNC(=O)Cn2ccc3ccccc3c2=O)cc(OC)c1OC,Potency,[7],inactive
same,Potency,[8],inactive
same,Potency,[9],inactive
same,Potency,[10],inactive
Cc1ccc(S(=O)c2ccc([N+](=O)[O-])c3nonc23)cc1 (centres undefined),Potency,[7],23.9 µM (active)
same,Potency,[8],inactive
same,Potency,[9],inactive
same,Potency,[10],inactive
Nc1ncnc2c1nc(Sc1ccc(Cl)cc1)n2[C@@H]1O[C@@H]2COP(=O)(O)O[C@H]2[C@H]1O,Potency,[7],0.213 µM (active)
same,Potency,[8],0.355 µM (active)
same,Potency,[9],0.675 µM (active)
same,Potency,[10],inactive
COc1ccc(-c2nc3ccccc3n2Cc2ccccc2)cc1,Potency,[7],inactive
same,Potency,[8],inactive
same,Potency,[9],inactive
same,Potency,[10],inactive
CCN(C(=O)c1sc2cc(OC)ccc2c1Cl)c1ccccc1,Potency,[7],inactive
same,Potency,[8],inactive
same,Potency,[9],inactive
same,Potency,[10],inactive
Cc1nc2c(C(=O)NCCc3ccccc3)c[nH]n2c(=O)c1Cc1ccc(F)cc1Cl,Potency,[7],84.9 µM (active)
same,Potency,[8],inactive
same,Potency,[9],inactive
same,Potency,[10],inactive
CCOc1ccc(NC(=O)CSc2nc(-c3cccc(Cl)c3)nc3c2Cc2c(CO)cnc(C)c2O3)cc1,Potency,[7],inactive
same,Potency,[8],inactive
same,Potency,[9],inactive
same,Potency,[10],inactive
CCCCCCn1c(=O)[nH]c2nc3cc(N)c(C)cc3nc2c1=O,Potency,[7],inactive
same,Potency,[8],112 µM (active)
same,Potency,[9],inactive
same,Potency,[10],inactive
OCCCCC#Cc1c(-c2ccsc2)sc2ccccc12,Potency,[7],inactive
same,Potency,[8],inactive
same,Potency,[9],inactive
same,Potency,[10],inactive
CCn1c2ccccc2c2cc(NC(=O)c3ccc(=O)oc3)ccc21,Potency,[7],inactive
same,Potency,[8],112 µM (active)
same,outcome,[9],inactive [at 12.7 µM]
same,Potency,[10],inactive
CC(=O)c1ccccc1NC(=O)COC(=O)CSCC(=O)Nc1cc(C)on1,Potency,[7],inactive
same,Potency,[8],inactive
same,Potency,[9],inactive
same,Potency,[10],inactive
CCOc1ccc(-n2cnc3scc(-c4ccc(OC)c(OC)c4)c3c2=O)cc1,Potency,[7],inactive
same,Potency,[8],inactive
same,Potency,[9],inactive
same,Potency,[10],inactive
CC(=O)c1cccc(NC2c3ccccc3C(=O)N2Cc2ccc3c(c2)OCO3)c1 (centres undefined),Potency,[7],inactive
same,Potency,[8],inactive
same,Potency,[9],inactive
same,Potency,[10],inactive
COc1ccc(NC(=O)CN(C)C(=O)c2cn(-c3ccccc3)nc2-c2cccnc2)cc1,Potency,[7],inactive
same,Potency,[8],inactive
same,Potency,[9],inactive
same,Potency,[10],inactive
COc1ccc(Br)cc1CN(C)CC(=O)Nc1c(Cl)cccc1Cl,Potency,[7],inactive
same,Potency,[8],inactive
same,Potency,[9],13.5 µM (active)
same,Potency,[10],inactive
Cc1cccc(Cn2c(-c3cccs3)nc3ccccc32)c1,Potency,[7],inactive
same,Potency,[8],inactive
same,Potency,[9],inactive
same,Potency,[10],inactive
COc1cc(SC)ccc1C(=O)NC1CCCc2ccccc21 (centres undefined),Potency,[7],inactive
same,Potency,[8],inactive
same,Potency,[9],30.1 µM (active)
same,Potency,[10],inactive
Cc1ccccc1SCC(=O)Nc1cc(C(F)(F)F)ccc1N1CCOCC1,Potency,[7],inactive
same,Potency,[8],inactive
same,Potency,[9],2.39 µM (active)
same,Potency,[10],inactive
O=C1CCC(C(=O)Nc2ccccc2N2CCCC2)=NN1,Potency,[7],inactive
same,Potency,[8],inactive
same,Potency,[9],inactive
same,Potency,[10],inactive
O=C1/C(=C\c2cccc(O)c2O)SC(=S)N1Cc1ccccc1,Potency,[7],75.7 µM (active)
same,Potency,[8],inactive
same,Potency,[9],inactive
same,Potency,[10],inactive
COC(=O)c1c(SC)nc2ccccc2c1OCc1ccc(Cl)cc1,Potency,[7],inactive
same,Potency,[8],inactive
same,Potency,[9],inactive
same,Potency,[10],inactive
Cc1cc(C)cc(NC(=O)c2sc3nc(-c4cc5ccccc5oc4=O)[nH]c(=O)c3c2C)c1,Potency,[7],inactive
same,Potency,[8],inactive
same,Potency,[9],inactive
same,Potency,[10],inactive
COCCOC(=O)c1c(-c2ccccc2)c(-c2ccccc2)nn(C)c1=O,Potency,[7],inactive
same,Potency,[8],inactive
same,Potency,[9],inactive
same,Potency,[10],inactive
O=C1CSC(c2ccc(Cl)cc2Cl)N1c1ccccn1 (centres undefined),Potency,[7],inactive
same,Potency,[8],inactive
same,Potency,[9],inactive
same,Potency,[10],inactive
Cc1ccc(C)c(Oc2nnnn2-c2ccccc2)c1,Potency,[7],inactive
same,Potency,[8],inactive
same,Potency,[9],inactive
same,Potency,[10],inactive
same,Potency,[11],inactive
COc1ccc(C(=O)c2oc3ccccc3c2NC(=O)c2cc(=O)c3ccc(C)cc3o2)cc1Cl,Potency,[7],inactive
same,Potency,[8],inactive
same,outcome,[9],inactive [at 12.7 µM]
same,Potency,[10],inactive
COc1cc2c(cc1OC)C(c1cccc(Cl)c1)CC(=O)N2 (centres undefined),Potency,[7],inactive
same,Potency,[8],inactive
same,Potency,[9],inactive
same,Potency,[10],inactive
COC(=O)C1=C(C)N(c2ccc(OC)cc2)C(C)=C(C(=O)OC)C1c1ccccc1,Potency,[7],inactive
same,Potency,[8],inactive
same,Potency,[9],inactive
same,Potency,[10],inactive
